Test results from PubChem BioAssay (NCI).
This is part of a sample that, as a whole, favours compounds with a hit. Of some 83,000 tested, about 20% had one in any assay.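 Plates (96-well) were seeded with cells, treated with compound at one concentration, and incubated for 48 hours before percent growth was determined.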 Unmarked numbers belong to inactive results. Calls of active or inactive are those of the source. Rule for the calls: active = growth percent below 10; inactive = the rest.

How the values were obtained:
Experiment in all cases: NCI-60 one-dose screen, 48 h (100 = growth as untreated, 0 = no growth, -100 = all killed)
Conditions in all cases: 10 µM unless noted
NCI-H23 lung = system: NCI-H23 lung
NCI-H226 lung = system: NCI-H226 lung
NCI-H322M lung = system: NCI-H322M lung
HOP-62 NSCLC = system: HOP-62 NSCLC
NCI-H460 lung = system: NCI-H460 lung
HOP-92 NSCLC = system: HOP-92 NSCLC
NCI-H522 lung = system: NCI-H522 lung
A549/ATCC NSCLC = system: A549/ATCC NSCLC
786-0 renal = system: 786-0 renal
DU-145 prostate = system: DU-145 prostate
K-562 leukemia = system: K-562 leukemia
MALME-3M melanoma = system: MALME-3M melanoma
MDA-MB-231 breast = system: MDA-MB-231 breast
RXF 393 renal = system: RXF 393 renal
SF-268 CNS = system: SF-268 CNS
SF-295 CNS = system: SF-295 CNS
SF-539 CNS = system: SF-539 CNS
UACC-257 melanoma = system: UACC-257 melanoma
M14 melanoma = system: M14 melanoma

Compound	growth (NCI-H23 lung)	growth (NCI-H226 lung)	growth (NCI-H322M lung)	growth (HOP-62 NSCLC)	growth (NCI-H460 lung)	growth (HOP-92 NSCLC)	growth (NCI-H522 lung)	growth (A549/ATCC NSCLC)	growth (786-0 renal)	growth (DU-145 prostate)	growth (K-562 leukemia)	growth (MALME-3M melanoma)	growth (MDA-MB-231 breast)	growth (RXF 393 renal)	growth (SF-268 CNS)	growth (SF-295 CNS)	growth (SF-539 CNS)	growth (UACC-257 melanoma)	growth (M14 melanoma)
CCCCN1CCN(c2ccc3nc(-c4ccc5nc(-c6ccc(OCC)c(OCC)c6)[nH]c5c4)[nH]c3c2)CC1	-55.9% (active)	16.2%	14.1%	-69.7% (active)	-84.3% (active)	81.3%	-32.2% (active)	37.7%	-87.4% (active)	-86.2% (active)	-37.1% (active)	9.35% (active)	-81.2% (active)	-96.3% (active)	51.6%	-67.8% (active)	-93.7% (active)	29%	-28% (active)
Cc1ccc(S(=O)(=O)Nc2sccc2-c2nc(-c3ccccc3)no2)cc1	87.5%	87.9%	82.1%	77.8%	92.3%	88.8%	81.2%	90.3%	94.5%	105%	103%	94.4%	101%	96.1%	92.4%	99.3%	95%	89.3%	87.1%
COc1ccc(C2CC(c3cnccn3)=NN2)cc1OC (stereo not drawn)	101%	98.8%	90.9%	111%	108%	68.3%	67%	90.4%	92%	104%	60.9%	95.4%	106%	100%	103%	104%	111%	106%	89.5%
O=C(/C=C/C12c3ccccc3C(c3ccccc31)C1C(=O)NC(=O)C12)c1ccccc1 (stereo not drawn)	6.51% (active)	11%	17.6%	34.8%	1.66% (active)	3.17% (active)	39.1%	26.3%	27.1%	19.4%	13.5%	47.5%	14%	-13.1% (active)	29.6%	28.2%	18.5%	46.6%	19.6%
Cl.Fc1c[c-]c(-c2ccccn2)c(F)c1.[Pt].c1ccc([PH+](C[PH+](c2ccccc2)c2ccccc2)c2ccccc2)cc1	-78.1% (active)	-65.9% (active)	-98.3% (active)	-55.4% (active)	-63.5% (active)	-74.2% (active)	-60.1% (active)	-58.5% (active)	-68.1% (active)	-94.8% (active)	-18.5% (active)	-92.9% (active)	-83.8% (active)	-91.6% (active)	-70% (active)	-87.6% (active)	-86.4% (active)	-48.6% (active)	-87.1% (active)
CCN(CC)S(=O)(=O)c1ccc(O)c(NC(=O)c2[nH]c(C)c(C(C)=O)c2CCc2ccc(Cl)cc2)c1	19.6%	62.5%	54.7%	48.9%	50.2%	38.2%	11.9%	37.2%	73.4%	68.4%	29.8%	53%	50.6%	91.2%	55.4%	59.3%	64.5%	38.3%	56.8%
C=C(C)[C@@H]1CC[C@]2(C(=O)NCC(=O)O)CC[C@]3(C)[C@H](CC[C@@H]4[C@@]5(C)Cc6c([nH]c7ccccc67)C(C)(C)[C@@H]5CC[C@]43C)[C@@H]12	73.5%	87.8%	85.5%	58.5%	88.5%	81%	41.9%	67.1%	84.4%	93.5%	72.4%	107%	92%	91.2%	76.1%	56.2%	56.3%	87.1%	86.9%
COc1cc2c(cc1OC)-c1ccc3cc4c(cc3c1N(CCN(C)C)C2)OCO4	-8.26% (active)	-84.7% (active)	-3.14% (active)	-21.6% (active)	-34.2% (active)	-5.08% (active)	-44.9% (active)	-57.3% (active)	-87.7% (active)	6.23% (active)	2.7% (active)	24.3%	-2.8% (active)	-32.7% (active)	23.6%	-6.18% (active)	-7.83% (active)	10.4%	-7.62% (active)
CC(=O)c1cc2c(o1)C(=O)c1ccccc1C2=O	-33.2% (active)	-59.1% (active)	-92.7% (active)	-57.9% (active)	-71.8% (active)	-9.05% (active)	-56.8% (active)	-44.4% (active)	-93.4% (active)	-97.8% (active)	-24.9% (active)	-97.9% (active)	-21.5% (active)	-93.8% (active)	-62.6% (active)	-93.4% (active)	-98.5% (active)	-88.5% (active)	-88.4% (active)
CCNCCNc1cc(C2CCCC2)c(C#N)c2nc3ccccc3n12	69.6%	46.1%	23.7%	33.9%	2.84% (active)	52.3%	6.72% (active)	7.98% (active)	20%	28%	-28.3% (active)	-46.6% (active)	-45% (active)	-32.4% (active)	22.1%	-61.7% (active)	-82.4% (active)	-27.3% (active)	-25.7% (active)
N=C(N)c1ccc(-c2ccc(-c3ccc(Cl)cc3Cl)o2)cc1	3.61% (active)	93.7%	-53.9% (active)	-12.1% (active)	-65.7% (active)	45.3%	1.99% (active)	-46.5% (active)	-86% (active)	-17.9% (active)	-12.9% (active)	17.4%	-69.7% (active)	32.1%	47.3%	-77.1% (active)	-61.7% (active)	90.9%	8.85% (active)
O=C1N(c2ccccc2)C(=S)N[C@]12[C@H](c1ccccc1)C1CCCN1[C@]21C(=O)NC2C=CC(Cl)=C[C@H]21 (stereo partly drawn)	96.2%	82.5%	99.2%	91.5%	102%	56.7%	61.8%	75.4%	97%	103%	81.5%	97%	88.4%	100%	101%	103%	103%	69.8%	81.9%
